Results as given in PubChem BioAssay (NCATS).
Results filed as inconclusive are left out. Activity calls are given as the source filed them. Calls follow the shape of the dose curve; as a rule, active = well fitted inhibition curve with a large enough effect; inconclusive = small, poorly fitted or top-dose-only effect; inactive = flat fitted curve, though single readings scatter.

Assays:
Assay in all cases: qHTS profiling for inhibitors of Plasmodium falciparum proliferation (AID 504749); also: nearly all actives have a fitted effect of over 60% in size
Conditions in all cases: P. falciparum in erythrocytes, SYBR Green DNA, 72 h; series mostly up to 28.7 µM
CP211 = test system: CP211
How it was run: (§1)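 Readout was DNA-dye fluorescence from lysed cultures, ex 485/em 535 nm. Parasitized red cells had grown 72 h with compound; data scaled between 0.29 uM artemisinin and DMSO wells and corrected using vehicle-only plates.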

CP215 = test system: CP215
How it was run: as §1

CP217 = test system: CP217
How it was run: as §1

CP237 = test system: CP237
How it was run: as §1

CP238 = test system: CP238
How it was run: as §1

CP247 = test system: CP247
How it was run: as §1

CP250 = test system: CP250
How it was run: as §1

CP252 = test system: CP252
How it was run: as §1

CP256 = test system: CP256
How it was run: as §1

CP260 = test system: CP260
How it was run: as §1

CP262 = test system: CP262
How it was run: as §1

CP265 = test system: CP265
How it was run: as §1

CP266 = test system: CP266
How it was run: as §1

CP268 = test system: CP268
How it was run: as §1

CP269 = test system: CP269
How it was run: as §1

CP286 = test system: CP286
How it was run: as §1

CP291 = test system: CP291
How it was run: as §1

CP297 = test system: CP297
How it was run: as §1

CP305 = test system: CP305
How it was run: as §1

CP315 = test system: CP315
How it was run: as §1

Measured: Potency
Potency is read from the fitted curve at half-maximal effect.

O=C(CCCN1CCN(c2ccccn2)CC1)c1ccc(F)cc1
inactive: all assays above

Nc1ccc(S(=O)(=O)Nc2ccccc2)cc1
inactive: all assays above

COc1cc(C(=O)N2CCOCC2)cc(OC)c1OC
inactive: all assays above

[O-][n+]1cccc(CO)c1
inactive: all assays above

CC12CCC(CC1)C(C)(C)O2
inactive: all assays above

NCC(=O)CCC(=O)O
not listed: CP297
inactive: all other assays above

CCCCN(CCCC)CC(O)c1cc(Cl)cc2c1-c1ccc(Cl)cc1/C2=C/c1ccc(Cl)cc1 (stereo not given)
active: CP211 0.0536 µM | CP215 0.0426 µM | CP217 0.0355 µM | CP237 0.0112 µM | CP238 0.0282 µM | CP247 0.0398 µM | CP250 0.0282 µM | CP252 0.0355 µM | CP256 0.0794 µM | CP260 0.0316 µM | CP262 0.0338 µM | CP265 0.112 µM | CP266 0.135 µM | CP268 0.135 µM | CP269 0.0379 µM | CP286 0.0316 µM | CP291 0.0379 µM | CP297 0.0338 µM | CP305 0.107 µM | CP315 0.0536 µM

O=S(=O)(O)c1cc(I)c(O)c2ncccc12
not listed: CP260
inactive: all other assays above

O=C(O)c1ccccc1O
not listed: CP297
inactive: all other assays above

COC(=O)C1=C(C)NC(C)=C(C(=O)OC)C1c1ccccc1[N+](=O)[O-]
not listed: CP247 | CP250 | CP260
inactive: all other assays above

CCCc1c(OCCCCc2nn[nH]n2)ccc(C(C)=O)c1O
not listed: CP247 | CP260 | CP315
inactive: all other assays above

CCCOC(=O)c1ccccc1
not listed: CP262
inactive: all other assays above

Nc1nc2c(ncn2CCC(CO)CO)c(=O)[nH]1
not listed: CP266
inactive: all other assays above

CCCn1cnc2c1c(=O)n(CCCCC(C)=O)c(=O)n2C
not listed: CP269
inactive: all other assays above

Cc1cc(N)c2ccccc2[n+]1CCCCCCCCCC[n+]1c(C)cc(N)c2ccccc21
active: CP211 0.144 µM | CP215 0.809 µM | CP217 0.447 µM | CP237 0.126 µM | CP238 0.282 µM | CP247 1.58 µM | CP250 0.708 µM | CP252 0.447 µM | CP256 0.0794 µM | CP260 0.631 µM | CP262 0.181 µM | CP265 0.0004 µM | CP268 0.572 µM | CP269 0.51 µM | CP286 0.447 µM | CP291 0.405 µM | CP297 0.405 µM | CP305 0.228 µM | CP315 0.721 µM

O=C(O)[C@@H]1CSCN1
not listed: CP247 | CP266
inactive: all other assays above

C[C@]12C[C@H](O)[C@H]3[C@@H](CCC4=CC(=O)CC[C@@]43C)[C@@H]1CC[C@@H]2C(=O)CO
not listed: CP217 | CP238 | CP247 | CP250 | CP252 | CP256 | CP265
inactive: all other assays above

CC(=O)NC(Cc1ccccc1)C(=O)O (stereo not given)
not listed: CP247
inactive: all other assays above

Nc1ccc(S(=O)(=O)Nc2ccc(Cl)nn2)cc1
not listed: CP217 | CP238 | CP247 | CP250 | CP252 | CP256 | CP262 | CP265
inactive: all other assays above

NCCNCCNCCN
not listed: CP215
inactive: all other assays above

CC1=C(CC(=O)O)c2cc(F)ccc2/C1=C\c1ccc(S(C)=O)cc1 (stereo not given)
not listed: CP266
inactive: all other assays above

CN(C)CCN(Cc1ccccc1)c1ccccn1
active: CP237 5.01 µM
not listed: CP238 | CP252 | CP260 | CP265 | CP268 | CP286 | CP291 | CP305
inactive: all other assays above

CC[C@@]1(c2ccccc2)NC(=O)N(C)C1=O
not listed: CP262
inactive: all other assays above

COc1ccc2[nH]c(S(=O)Cc3ncc(C)c(OC)c3C)nc2n1 (stereo not given)
active: CP247 11.2 µM
inactive: CP211 | CP215 | CP262 | CP268 | CP269 | CP291 | CP305 | CP315

NC1CCN(c2cccc(Cl)n2)CC1
active: CP237 12.6 µM
not listed: CP297
inactive: all other assays above

O=S(=O)(O)NC1CCCCC1
not listed: CP250
inactive: all other assays above
